Counter-ions that a name gives are not always drawn. Over roughly 2,000 compounds, “fractional viability relative to vehicle” has its median near 0.91; the lowest 2% begin near 0.045. Many of the other results were omitted from the sample, so the lowest values are more common in it than they were.
Test system: TYKNU
Test: fractional viability relative to vehicle; TYKNU is a high-grade serous ovarian cancer line; higher = less growth inhibition
Conditions: 72 h
Procedure, shortened: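 TYKNU control cells or lentiCRISPRv2 knockout derivatives were seeded at 500 cells per well into drug-stamped 384-well plates holding a ~2100-compound library at 2 or 10 μM, in duplicate. Cells were grown at 37 °C in 5% CO2 in RPMI 1640 with 10% FBS, and drug treatment lasted 72 h. Viability was read by Cell Titer Glo luminescence. Duplicate treatment wells were averaged and normalised to duplicate control wells from the same plate position.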

[1] = 2uM, genotype: DNM1L knockout (sgDNM1L #1)
[2] = 2uM, genotype: sgCTRLA1 (non-targeting control)
[3] = 10uM, genotype: DNM1L knockout (sgDNM1L #1)
[4] = 10uM, genotype: sgCTRLA1 (non-targeting control)

| Structure (SMILES) | fractional viability [1] | fractional viability [2] | fractional viability [3] | fractional viability [4] |
| --- | --- | --- | --- | --- |
| COc1nc(OCc2cccc(-c3ccccc3)c2C)ccc1CNCCNC(C)=O [PD-1/PD-L1 inhibitor 2] | 0.852 | 0.872 | 0.501 | 0.0875 |
| O=C(/C=C\n1cnc(-c2cc(C(F)(F)F)cc(C(F)(F)F)c2)n1)NNc1ccccn1 [Verdinexor (KPT-335)] | 0.137 | 0.13 | 0.162 | 0.121 |
| C[C@@H]1O[C@@H](O[C@H]2[C@H](Oc3cc(O)c4c(c3)O[C@H](c3ccc(O)cc3)CC4=O)O[C@H](CO)[C@@H](O)[C@@H]2O)[C@H](O)[C@H](O)[C@H]1O [Naringin] | 0.915 | 1.12 | 0.827 | 1 |
| CN1CCC(Nc2nc(Nc3ccc(Oc4ccccc4)cc3)c3c(=O)[nH]cc(Br)c3n2)CC1 | 0.131 | 0.279 | 0.0286 | 0.0109 |
| c1nc2c(NC3CCCCC3)nc(Nc3ccc(N4CCOCC4)cc3)nc2[nH]1 [Reversine] | 0.545 | 0.579 | 0.229 | 0.216 |
| C=C1CC[C@H](O)C/C1=C/C=C1\CCC[C@]2(C)[C@@H]([C@H](C)/C=C/[C@H](C)C(C)C)CC[C@@H]12 [Vitamin D2] | 1.19 | 1.02 | 0.175 | 0.739 |
| O=C1NC(=O)/C(=C/c2cccc(C(F)(F)F)c2)S1 | 0.748 | 0.945 | 0.687 | 0.786 |
| COc1ccc2c(c1)CCC1C2CCC2(C)C(NCCCCCCN3C(=O)C=CC3=O)CCC12 (configuration not stated) | 0.849 | 0.972 | 0.942 | 0.781 |
| C[C@H]1O[C@@H](n2cc(F)c(=O)[nH]c2=O)[C@H](O)[C@@H]1O [Doxifluridine] | 1.11 | 1.13 | 0.893 | 1.06 |
| CCCCc1oc2ccccc2c1C(=O)c1cc(I)c(OCCN(CC)CC)c(I)c1 [Amiodarone HCl] | 0.996 | 1.07 | 0.736 | 0.965 |
| CN(CCOc1ccc(NS(C)(=O)=O)cc1)CCc1ccc(NS(C)(=O)=O)cc1 [Dofetilide] | 0.999 | 0.981 | 0.838 | 0.933 |
| CCCCc1oc2ccc(NS(C)(=O)=O)cc2c1C(=O)c1ccc(OCCCN(CCCC)CCCC)cc1 [Dronedarone HCl] | 0.712 | 0.919 | 0.0442 | 0.0545 |
| CN(C)c1nc(N(C)C)nc(N(C)C)n1 [Altretamine] | 1.05 | 1.07 | 0.977 | 1.03 |
| CNC(=O)c1ccccc1Oc1nc(Nc2cc(OC)c(OC)c(OC)c2)ncc1Br | 0.847 | 0.94 | 0.581 | 0.589 |
| CN(CC(=O)N(Cc1ccc(C2CCCCC2)cc1)c1ccc(C(=O)O)cc1)S(=O)(=O)c1c(F)c(F)c(F)c(F)c1F | 0.435 | 0.661 | 0.042 | 0.0176 |
| FC(F)(F)c1ccc(/C=C/c2nc(COc3ccc(CCCCn4ccnn4)cc3)co2)cc1 [Mubritinib (TAK 165)] | 0.716 | 0.534 | 0.545 | 0.517 |
| O=C1CCC[C@@H]2[C@H]3CCC[N+]4([O-])CCC[C@@H](CN12)[C@@H]34 (some centres not stated) [Oxymatrine] | 0.927 | 1.15 | 0.812 | 1.1 |
| CC1=CC(=O)NS(=O)(=O)O1 [Acesulfame Potassium] | 1.16 | 1.13 | 0.791 | 1.17 |
| CC(C)(C)c1ccc(S(=O)(=O)/C=C/C#N)cc1 | 0.119 | 0.091 | 0.0418 | 0.0217 |
| Cc1ccc(S(=O)(=O)/C=C/C#N)cc1 | 0.0925 | 0.0355 | 0.0225 | 0.01 |

| Structure (SMILES) | fractional viability [1] | fractional viability [2] | fractional viability [3] | fractional viability [4] |
| --- | --- | --- | --- | --- |
| C/C=C1/[C@H](O[C@@H]2O[C@H](CO)[C@@H](O)[C@H](O)[C@H]2O)OC=C(C(=O)OC)[C@H]1CC(=O)OCCc1ccc(O)c(O)c1 [Oleuropein] | 0.773 | 0.978 | 0.843 | 0.774 |
| CC[C@H](C)C[C@H](C)CCCCCCCCC(=O)N[C@H]1C[C@@H](O)[C@@H](NCCN)NC(=O)[C@@H]2[C@@H](O)CCN2C(=O)[C@H]([C@H](O)CCN)NC(=O)[C@H]([C@H](O)[C@@H](O)c2ccc(O)cc2)NC(=O)[C@@H]2C[C@@H](O)CN2C(=O)[C@H]([C@@H](C)O)NC1=O [Caspofungin Acetate] | 0.98 | 1.17 | 0.637 | 1.01 |
| Cc1ncc(Cl)cc1NCc1ccc(C(=O)N[C@@H](CC2CCCC2)C(=O)NC2CC2)s1 | 0.845 | 0.992 | 0.838 | 0.778 |
| CCOc1ccc(Cc2cc([C@@H]3O[C@H](SC)[C@@H](O)[C@H](O)[C@H]3O)ccc2Cl)cc1 [Sotagliflozin (LX4211)] | 0.825 | 1.02 | 0.592 | 0.694 |
| COC(=O)C[C@H](NC(=O)[C@H](C)NC(=O)[C@@H](NC(=O)OCc1ccccc1)C(C)C)C(=O)CF | 0.89 | 1.14 | 0.837 | 1.1 |
| COc1cc(N2CCC(N)CC2)ccc1Nc1ncc(Cl)c(-c2c[nH]c3ccccc23)n1 | 0.359 | 0.386 | 0.0459 | 0.0363 |
| CCOc1cc(N2CCC(O)CC2)ccc1Nc1ncc2c(n1)N(C)c1ccccc1C(=O)N2C | 0.651 | 0.842 | 0.539 | 0.531 |
| CNC(=O)c1ccccc1Nc1nc(Nc2ccc(N3CCOCC3)cc2OC)ncc1Cl | 0.85 | 0.837 | 0.292 | 0.206 |
| CN(N=O)C(=O)NC1C(O)OC(CO)C(O)C1O (configuration not stated) [Streptozotocin (STZ)] | 1.1 | 1.2 | 0.905 | 1.2 |
| C/C(=N\NC(=O)c1cccc(S(=O)(=O)N2CCOCC2)c1)c1cc(Cl)ccc1O | 0.348 | 0.356 | 0.242 | 0.136 |
| COc1ccc(-c2cnc3c(-c4cccc5ncccc45)cnn3c2)cc1 | 1.18 | 1.28 | 1.1 | 1.2 |
| c1cc(-c2cnn3cc(-c4ccc(N5CCNCC5)cc4)cnc23)c2cccnc2c1 | 0.0431 | 0.069 | 0.0409 | 0.021 |
| COc1cc(-c2cc(-c3ccc(N4CCNCC4)cc3)cnc2C)cc(OC)c1OC | 0.714 | 1.02 | 0.834 | 0.772 |
| CNC(=O)c1cccc(-c2ccc3c(N4CCOC[C@@H]4C)nc(N4CCOC[C@@H]4C)nc3n2)c1 | 0.277 | 0.218 | 0.201 | 0.237 |
| CCCCCCCCCCCCc1ccc(S(=O)(=O)Nc2nncs2)cc1 | 0.997 | 1.07 | 0.843 | 0.966 |
| CCCCCCCc1ccc(CCc2cccc(O)c2C(=O)O)cc1 | 0.825 | 1.04 | 0.896 | 0.765 |
| CCCCCCCCc1ccc(CCC(N)(CO)CO)cc1 [Fingolimod (FTY720) HCl] | 0.722 | 1.02 | 0.0372 | 0.0418 |
| CCCCc1nc2cc(/C=C/C(=O)NO)ccc2n1CCN(CC)CC [Pracinostat (SB939)] | 0.146 | 0.22 | 0.0823 | 0.0879 |
| O=C1NC(=O)/C(=C/c2ccc3nccc(-c4ccncc4)c3c2)S1 | 0.556 | 0.7 | 0.21 | 0.219 |
| CCCCCCCCCCCCCCCC[N+](C)(C)C [Cetrimonium Bromide (CTAB)] | 0.311 | 0.295 | 0.0593 | 0.0171 |

| Structure (SMILES) | fractional viability [1] | fractional viability [2] | fractional viability [3] | fractional viability [4] |
| --- | --- | --- | --- | --- |
| CCCCCCCCCCCC[N+](C)(C)CCOc1ccccc1 [Domiphen Bromide] | 0.558 | 0.882 | 0.0673 | 0.0826 |
| CCCCCCCCCCCCCCCCO [1-Hexadecanol] | 0.833 | 1.09 | 0.879 | 1.1 |
| COc1ccc(-n2c(SCCCN3C(=O)c4cccc5cccc(c45)C3=O)nnc2-c2ccncc2)cc1 | 0.722 | 0.945 | 0.895 | 0.738 |
| Nc1nccc(Oc2ccc(NC(=O)c3c[nH]cc(-c4ccc(F)cc4)c3=O)cc2F)c1Cl | 1.09 | 1.05 | 0.598 | 0.808 |
| CC1(C)CCC2=C(O1)c1ccccc1C(=O)C2=O [Beta-Lapachone] | 0.128 | 0.0912 | 0.0219 | 0.023 |
| CC1=CC(=O)c2ccccc2C1=O [Menadione] | 0.872 | 1.1 | 0.952 | 0.951 |
| N#C/C(=C(/N)Sc1ccc(N)cc1)c1ccccc1C(F)(F)F | 0.881 | 0.905 | 0.626 | 0.785 |
| OC[C@H]1O[C@@H](c2ccc(Cl)c(Cc3ccc(O[C@H]4CCOC4)cc3)c2)[C@H](O)[C@@H](O)[C@@H]1O | 0.8 | 1.06 | 0.788 | 0.819 |
| Oc1cc2c(cc1O)[C@@H]1c3ccc(O)c(O)c3OC[C@]1(O)C2 [Hematoxylin] | 0.878 | 1.11 | 0.861 | 0.977 |
| CCOC(=O)[C@H](CCc1ccccc1)N[C@H]1CS[C@H](c2cccs2)CN(CC(=O)O)C1=O [Temocapril HCl] | 0.889 | 1.23 | 0.83 | 1.04 |
| CC(C)c1cc(-c2n[nH]c(=O)n2-c2ccc3c(ccn3C)c2)c(O)cc1O [Ganetespib (STA-9090)] | 0.299 | 0.204 | 0.248 | 0.206 |
| Cc1[nH]c(/C=C2\C(=O)Nc3ccc(S(=O)(=O)Cc4c(Cl)cccc4Cl)cc32)c(C)c1C(=O)N1CCC[C@@H]1CN1CCCC1 | 0.317 | 0.279 | 0.0474 | 0.0167 |
| Cc1[nH]c(/C=C2\C(=O)Nc3ccc(S(=O)(=O)N(C)c4cccc(Cl)c4)cc32)c(C)c1C(=O)N1CCN(C)CC1 | 1.02 | 0.999 | 0.152 | 0.189 |
| CN(C)S(=O)(=O)c1ccc2c(c1)/C(=C/c1cc3c([nH]1)CCCC3)C(=O)N2 | 0.562 | 0.815 | 0.234 | 0.264 |
| CCOC(=O)c1ccc(NC(=O)O[C@H]2[C@H](OC(=O)Nc3ccc4c(c3)OCO4)[C@@H](OC(=O)Nc3ccc4c(c3)OCO4)[C@@H](OC)O[C@@H]2CO)cc1 | 0.821 | 1.04 | 0.616 | 0.615 |
| CCCCCCCCC/C(=C\C1=C(C)C(=O)C(OC)=C(OC)C1=O)C(=O)O | 0.847 | 0.878 | 0.855 | 0.701 |
| Cc1ccc(-n2sc(=O)n(Cc3ccc(F)cc3)c2=O)cc1 | 0.995 | 1.11 | 0.469 | 0.618 |
| Cn1sc(=O)n(Cc2ccccc2)c1=O | 0.797 | 0.735 | 0.0256 | 0.00748 |

Source: the supplement of paper PMC5919970
